From PubChem BioAssay AID1851 (National Center for Advancing Translational Sciences (NCATS), 2009) come the findings set out here.

Each structure is given as a SMILES string. In all, about 16,000 compounds went through this assay and about 4,000 (25%) were called active. Inconclusive results (about 26%) are left out. These entries were drawn from the full list. A number with no mark means an inactive call. Calls come from the whole dose curve; as a rule, active = well fitted curve in the direction sought with a large enough effect; inconclusive = small, poorly fitted or top-dose-only effect, or effect the other way; inactive = no such curve, though single readings can be large or run the other way.
% is set by controls: 0 for no effect and ±100 for the full control effect.

This assay deals with Cytochrome P450 2C9 (Homo sapiens) (UniProt P11712). As to the kind of experiment: Cytochrome panel assay with activity outcomes. As to conditions: recombinant CYP, pro-luciferin dealkylation, luminescence, p450-cyp2c9; series mostly up to 57.1 µM; activity, negative = inhibition: at the top concentration.
Chain of Cytochrome P450 2C9 (Homo sapiens) (P11712 whole entry, looked up): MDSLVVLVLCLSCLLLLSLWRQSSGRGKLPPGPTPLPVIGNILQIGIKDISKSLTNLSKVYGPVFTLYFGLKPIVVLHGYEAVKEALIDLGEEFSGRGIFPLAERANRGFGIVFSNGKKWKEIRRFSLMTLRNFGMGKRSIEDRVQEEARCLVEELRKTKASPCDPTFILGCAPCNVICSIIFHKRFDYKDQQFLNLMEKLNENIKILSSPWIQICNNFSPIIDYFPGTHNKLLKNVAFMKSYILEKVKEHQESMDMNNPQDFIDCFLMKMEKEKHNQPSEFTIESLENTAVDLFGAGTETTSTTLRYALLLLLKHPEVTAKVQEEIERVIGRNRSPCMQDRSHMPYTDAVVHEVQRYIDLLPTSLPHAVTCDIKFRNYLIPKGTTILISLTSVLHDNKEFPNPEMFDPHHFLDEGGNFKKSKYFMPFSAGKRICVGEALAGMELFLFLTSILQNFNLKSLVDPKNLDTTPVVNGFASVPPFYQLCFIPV
As for `COc1ccccc1CN1CCCC2(CCN(C(=O)c3cccn3C)CC2)C1`, the “activity, negative = inhibition” value was 0.81%. Regarding `CCCCCOc1ccc(C(=O)NCC2(c3ccccc3)CCOCC2)cc1`, the AC50 is 2.82 µM (active). Same read-out and setting: next, `O=S(=O)(Cc1cc(Oc2ccccc2)nc(-c2ccccc2)n1)c1ccccc1`: 0.891 µM (active). On to `CC(C)(C)C1CCC(OCC(O)CN2CCN(c3ccccc3)CC2)CC1` (stereo not given), for which the “activity, negative = inhibition” value was -17.4%.

On to `Cn1c(=O)c(-c2ccc(F)cc2)nc2cnc(Oc3ccccc3)nc21`, for which the “activity, negative = inhibition” value was 13.7%. The same measure, in the same setting: next, `Cc1c(C(=O)NN2CCN(C)CC2)cccc1[N+](=O)[O-]`: 32.4%. Consider `COc1ccc2c(c1)CCc1sc(NC(=O)c3ccc(C)cc3)nc1-2`, for which the AC50 was 5.01 µM (active).

Regarding `O=C1CC[C@H](NC(=O)c2ccccc2)C(=O)N1`, the activity, negative = inhibition was 5.14% [at 11.4 µM]. As for `COC(=O)C1CC1C(NC(=O)[C@@H]1CCCN1)c1ccccc1` (stereo not given in full), the “activity, negative = inhibition” value is -23.5%. In the case of `C#C[C@H](N)CCC(=O)O`, the “activity, negative = inhibition” value is 13.6%.

Turning to `CCCNC1CCS(=O)(=O)C1` (stereo not given), the AC50 entry is “inactive”.

`O=C1CC(c2ccccc2)Cc2nc(N3CCc4ccccc4C3)ncc21` (stereo not given): the AC50 was 4.47 µM (active).

On to `CCn1c(SCC(=O)N2CCOCC2)nc2oc3c(Cl)cc(Cl)cc3c(=O)c2c1=O`, for which the AC50 was 3.98 µM (active). Turning to `Cc1nonc1NC(=O)N1CCCC1`, the “activity, negative = inhibition” value is 9.91%. `Cc1ccc(CS(=O)(=O)CCC(=O)NCCCN2CCCC2=O)cc1`: the “activity, negative = inhibition” value was -8.86%. As to `Cc1sc(N/N=C/c2cccnc2)nc1-c1ccccc1`, the AC50 is 0.355 µM (active). Take `CN(C)c1ncc2nc(CCc3ccccc3)c(=O)n(Cc3cccs3)c2n1`: the AC50 was 15.8 µM (active).

`O=C(O)C1CCCCC1C(=O)Nc1cc(Cl)ccc1Cl` (stereo not given): the “activity, negative = inhibition” value was -16%. As to `O=C(NCCCN1CCN(Cc2ccccc2)CC1)C1CCN(S(=O)(=O)N2CCCC2)CC1`, the “activity, negative = inhibition” value is -14.5%. For `COc1ccccc1-c1nc(NCc2cccs2)c2ccccc2n1`, the activity, negative = inhibition was 7.82% [at 2.29 µM].

Regarding `CCOc1cc2[nH]c(=S)n(CCC(=O)N3CCc4ccccc4C3)c(=O)c2cc1OCC`, the AC50 is 17.8 µM (active). For the compound `Cc1cccc(NC(=O)CCS(=O)(=O)c2cccc3nsnc23)c1C`, the AC50 was 15.8 µM (active). `Cc1nccn1C[C@@H]1CCc2c(c3ccccc3n2C)C1=O`: the “activity, negative = inhibition” value was 12.3% [at 25.6 µM]. On the same count and under the same terms, next, `Cc1cnc(CNc2ncnc3ccc(-c4cccc(C#N)c4)cc23)cn1`: -16.4% [at 2.29 µM].

With `COc1ccc(OC)c(Nc2nc(-c3sc(NC(=O)c4ccccc4)nc3C)cs2)c1`, the AC50 is 3.55 µM (active). `CC#CCCCC(=O)Nc1cc(OC)nc(OC)n1`: the concentration at half-maximal activity (AC50) was 11.2 µM (active). `CCCCN(C)Cc1c(C)[nH]c2ccc(Cl)cc2c1=O`: the “activity, negative = inhibition” value is -23.2%.

Regarding `FC(F)(F)c1ccccc1-c1cncnc1NCCN1CCOCC1`, the “activity, negative = inhibition” value is -5.4% [at 2.29 µM]. The same measure, in the same setting: next, `COCC(=O)N1CCC[C@@]2(CCN(C(=O)Nc3cccc(F)c3)C2)C1`: 3.07%; `CC1=NC(C)(C)Cc2ccccc21`: -5.09%. For the compound `COc1ccccc1NC(=O)C1=C(C)Nc2nnnn2C1c1cccc(Br)c1` (stereo not given), the AC50 is 14.1 µM (active). Same read-out and setting: next, `CC(C(=O)NC1CCCC1)N(C(=O)c1ccc(-c2ccccc2)[nH]1)c1ccccc1F` (stereo not given): 5.01 µM (active). For the compound `Cc1c(Br)c([N+](=O)[O-])nn1C(C)C(=O)Nc1nccs1` (stereo not given), the AC50 was 3.55 µM (active). `Fc1ccc(CSc2nnc(-c3cc4c(s3)-c3ccccc3CC4)o2)cc1`: the AC50 was 3.16 µM (active).

Take `O=C(/C=C/Nc1ccccc1)c1ccc(Oc2ncccn2)cc1`: the “activity, negative = inhibition” value was 19%. `NC(N)=N/N=C(\c1ccc(Cl)cc1)C1CC1`: the activity, negative = inhibition is -1.67% [at 11.4 µM]. In the case of `CC[C@H](NC(=O)c1c(C)c(-c2ccccc2)nc2ccccc12)c1ccccc1`, the “activity, negative = inhibition” value was -5.92%.

Consider `COc1ccccc1C(=O)N1CCN(c2ccccn2)CC1`, for which the AC50 is 14.1 µM (active). Turning to `Fc1ccc(-c2cn3cc(C(F)(F)F)cc(Cl)c3n2)cc1`, the AC50 was 4.47 µM (active). Consider `O=C1c2ccccc2C(=O)N1CCCCN(C(=O)c1cccc([N+](=O)[O-])c1)c1ccc(Cl)cc1`, for which the half-maximal activity concentration (AC50) was 7.08 µM (active).

With `CO/N=C1/c2cc(OC)ccc2O[C@@H](c2cccc(OC)c2)[C@H]1O`, the activity, negative = inhibition was -0.557% [at 11.4 µM]. On the same count and under the same terms, next, `COCc1cc(=O)[nH]c2cc(NC(=O)C(F)(F)F)c(C)cc12`: 10.5%. Consider `Cc1cccc(NS(=O)(=O)c2c(C)n[nH]c2C)c1`, for which the AC50 is 17.8 µM (active). For `Cc1ccc(C(=O)Nc2nc3ccccc3n3nnnc23)cc1`, the “activity, negative = inhibition” value was -12.8%. Same read-out and setting: next, `CCN1C(=O)[C@H]2[C@H]3[C@H](O)[C@H](O)C/C(=N/O[C@@H]4O[C@@H](COC(C)=O)[C@@H](OC(C)=O)[C@@H](OC(C)=O)[C@H]4OC(C)=O)[C@H]3CC[C@@H]2C1=O`: 23.1% [at 11.4 µM].
